Data on 23 compounds can be found in publication PMC11062922 (Nature Chemical Biology, 2023).

Read-outs that look alike come from different tables or passages of the source.

What all share (set-up): species or system human, MV4-11 + K-562 + COLO205 + SK-N-BE2 + OVCAR-8
For assay [1], the system named is DCTPP1. Particulars: read-out: apparent Kd, n = 1.
Assay [2] has as its system TAOK2. Particulars: read-out: apparent Kd, n = 1.
Assay [3] concerns MYLK3. Particulars: read-out: apparent Kd, n = 1.
The subject of assay [4] is PRKX;PRKY. Particulars: read-out: apparent Kd, compound concentrations: 100 nM and 1000 nM (sheet 'Samples'), n = 1.
The subject of assay [5] is COX5A. Particulars: read-out: apparent Kd, n = 1.
Assay [6] concerns STK26. The following applies: read-out: apparent Kd; compound concentrations:100 nM and 1000 nM (sheet 'Samples'); n = 1.
In assay [7] the test system is MAP4K2. Particulars: read-out: apparent Kd, n = 1.
The test system of assay [8] is PAK4. Particulars: read-out: apparent Kd, n = 1.
Assay [9] has as its system MARK4. The following applies: read-out: apparent Kd, compound concentrations: 100 nM and 1000 nM (sheet 'Samples'), n = 1.
The test system of assay [10] is PIK3C2A. Particulars: read-out: apparent Kd, compound concentrations: 100 nM and 1000 nM (sheet 'Samples'), n = 1.
Assay [11] deals with STRADA. Particulars: read-out: apparent Kd, compound concentrations: 100 nM and 1000 nM (sheet 'Samples'), n = 1.
For assay [12], the system named is MAP3K11. The following applies: read-out: apparent Kd; compound concentrations: 100 nM and 1000 nM (sheet 'Samples'), CATDS: 8.9937609356747009E-3; n = 1.
In assay [13] the test system is PRKAA1. The following applies: read-out: apparent Kd, n = 1.
Assay [14] relates to PRKAA2. The following applies: read-out: apparent Kd, n = 1.
In assay [15] the test system is PRKAG2. The following applies: read-out: apparent Kd, compound concentrations: 100 nM and 1000 nM (sheet 'Samples'), n = 1.
The subject of assay [16] is STK4. Particulars: read-out: apparent Kd, n = 1.
The subject of assay [17] is BRAF. Particulars: read-out: apparent Kd; compound concentrations: 100 nM and 1000 nM (sheet 'Samples'), CATDS: 1.66184718911398E-2; n = 1.
For assay [18], the system named is CSNK1E. Particulars: read-out: apparent Kd; compound concentrations:100 nM and 1000 nM (sheet 'Samples'); n = 1.
Assay [19] deals with SLK. The following applies: read-out: apparent Kd; compound concentrations:100 nM and 1000 nM (sheet 'Samples'); n = 1.
Where [20] appears, read: compound concentrations:100 nM and 1000 nM (sheet 'Samples').

For `COc1ccccc1CNC1=NC(=O)/C(=C/c2ccc3ncccc3c2)S1` [RO4503315-000], in assay [1] (compound concentrations: 100 nM and 1000 nM (sheet 'Samples'), CATDS: 6.8298728287036994E-2), the potency estimated from few doses was 1390 nM.

Turning to `CCN(CC)CCOc1ccc(Nc2ncc3cc(-c4c(Cl)cccc4Cl)c(=O)n(C)c3n2)cc1` [SB-601273], in assay [2] (setting [20]), the potency estimated from few doses was 1150 nM.

In the case of `O=C1N=C(NCc2ccccc2)S/C1=C\c1ccc2ncccc2c1` [RO4442080-000], the potency estimated from few doses in [3] (compound concentrations: 100 nM and 1000 nM (sheet 'Samples'), CATDS: 7.9842207059825906E-2) is 1930 nM; in assay [4] (CATDS: 0.10891085030607001) it was 835 nM.

For the compound `Nc1nc(-c2ccc3c(N)n[nH]c3c2)cc(N2CCCCC2)n1` [GSK2228768A], the potency estimated from few doses is 1060 nM in [5] (setting [20]), 1720 nM in [1] (setting [20]) and 1330 nM in [6].

With `Cc1cccc(Nc2nc(NCCN)ncc2C(N)=O)c1` [GSK1292139B], the potency estimated from few doses in assay [7] (compound concentrations: 100 nM and 1000 nM (sheet 'Samples'), CATDS: 7.8363425236556997E-2) was 1110 nM; in assay [8] (compound concentrations: 100 nM and 1000 nM (sheet 'Samples'), CATDS: 9.0340207585202004E-2), 778 nM.

As to `CS(=O)(=O)CCNCc1ccc(-c2ccc3ncnc(Nc4ccc(OCc5cccc(F)c5)c(C(F)(F)F)c4)c3c2)o1` [GW576484X], the potency estimated from few doses in assay [9] (CATDS: 5.9224998960535298E-2) was 1370 nM; in assay [10] (CATDS: 5.2836581053762099E-2), 1740 nM; in assay [11] (CATDS: 5.2854601863181902E-2) it was 1740 nM.

For `O=C1N=C(NCc2cccs2)SC1Cc1ccc2ncccc2c1` (stereo not drawn) [RO4629078-000], the potency estimated from few doses is 890 nM in [12]; 699 nM in assay [9] (CATDS: 9.8317273929225003E-3); 2170 nM in assay [3] (compound concentrations: 100 nM and 1000 nM (sheet 'Samples'), CATDS: 7.0392832090842503E-3); 391 nM in assay [8] (compound concentrations: 100 nM and 1000 nM (sheet 'Samples'), CATDS: 1.27068399594295E-2); 343 nM in [13] (compound concentrations: 100 nM and 1000 nM (sheet 'Samples'), CATDS: 1.35837809267181E-2); 665 nM in assay [14] (compound concentrations: 100 nM and 1000 nM (sheet 'Samples'), CATDS: 1.00285824398185E-2). Besides, the potency estimated from few doses in assay [15] (CATDS: 1.6046460203227E-2) was 253 nM; in assay [4] (CATDS: 7.8908157683285005E-3), 1350 nM.

`O=C1N=C(NCCc2cccc(Cl)c2)S/C1=C\c1ccc2ncccc2c1` [RO4509201-000]: the potency estimated from few doses in assay [1] (compound concentrations: 100 nM and 1000 nM (sheet 'Samples'), CATDS: 5.6638769409894603E-2) is 1590 nM.

Turning to `Cl.Cl.Cl.c1ccc(Oc2ccc(Nc3ccnc4cc(-c5ccc(CN6CCNCC6)o5)ccc34)cc2)nc1.c1ccc(Oc2ccc(Nc3ccnc4cc(-c5ccc(CN6CCNCC6)o5)ccc34)cc2)nc1` [GW567142A], the potency estimated from few doses in assay [3] (compound concentrations: 100 nM and 1000 nM (sheet 'Samples'), CATDS: 1.6491067951183699E-2) is 2320 nM; in assay [10] (CATDS: 1.69384830257906E-2), 2080 nM.

As to `O=C1N=C(NCC(CO)c2ccccc2)S/C1=C\c1ccc2ncccc2c1` (stereo not drawn) [RO4582641-000], in [4] (CATDS: 6.1310776599809498E-2), the potency estimated from few doses was 1910 nM.

On to `CS(=O)(=O)Cc1ccc(Nc2nccc(-c3c(-c4cccc(NC(=O)C5CCCCC5)c4)nn4ncccc34)n2)cc1` [GSK350559A], for which the potency estimated from few doses in assay [7] (setting [20]) was 1890 nM; in assay [16] (setting [20]), 1770 nM.

As for `CN1C(=O)c2ccccc2N(C)c2nc(Nc3cnn(C4CCNCC4)c3)ncc21` [XMD-17-51], the potency estimated from few doses in [9] (CATDS: 2.0662278149912901E-2) was 412 nM; in assay [13] (compound concentrations: 100 nM and 1000 nM (sheet 'Samples'), CATDS: 1.61806798261299E-2), 911 nM; in assay [15] (CATDS: 1.7077716006994301E-2) it was 750 nM; in assay [2] (compound concentrations: 100 nM and 1000 nM (sheet 'Samples'), CATDS: 5.5086775745804402E-2), 42.4 nM.

For `COc1ccc(Nc2nccc(N3CCC(NC(=O)Nc4ccc5c(c4)OCO5)C3)n2)cc1` (stereo not drawn) [GSK1379745A], the potency estimated from few doses in [11] (CATDS: 3.4015058114393301E-2) is 2210 nM.

Take `CC(C)c1nc(-c2cccc(NS(=O)(=O)c3ccccc3)c2)c(-c2ccnc(Nc3ccc4c(c3)CN(C)CC4)n2)s1` [GSK1649598A]: the potency estimated from few doses in assay [17] was 621 nM; in assay [2] (compound concentrations: 100 nM and 1000 nM (sheet 'Samples'), CATDS: 1.5717541572097499E-2), 739 nM.

Turning to `COc1cccc(-n2ncc3c(N/N=C/c4ccc(C(=O)NCCN(C)C)cc4)ncnc32)c1.Cl` [GW784307A], the potency estimated from few doses in assay [5] (compound concentrations: 100 nM and 1000 nM (sheet 'Samples'), CATDS: 2.84173796904106E-2) is 1280 nM.

Take `CNc1nccc(-c2c(-c3ccc(F)cc3)ncn2C2CCN(C)CC2)n1` [SB-222903]: the potency estimated from few doses in assay [18] is 41.6 nM.

On to `COc1cc2ncn(-c3cc(OCc4cccs4)c(C(N)=O)s3)c2cc1OC` [GSK312948A], for which the potency estimated from few doses in assay [19] was 262 nM.

Regarding `Cl.Cn1c(=O)c(Cc2ccc(F)cc2F)cc2cnc(NC3CCOCC3)nc21` [RO3308757-001], the potency estimated from few doses in assay [8] (setting [20]) was 1650 nM; in assay [13] (setting [20]), 706 nM; in assay [14] (setting [20]), 1190 nM.

With `Fc1ccc(-c2c(-c3ccncc3)[nH]c3nccnc23)cc1` [RO1155697-000], the potency estimated from few doses in assay [18] is 52.8 nM.

Regarding `Cn1cc(-c2cnc(N)c3c(-c4ccc5c(c4)CCN5C(=O)Cc4ccccc4)csc23)cn1` [GSK2593074A], the potency estimated from few doses in [16] (setting [20]) is 1130 nM.

As to `COc1cc(/C=N/Nc2ncnc3[nH]ncc23)ccc1O` [GW578748X], the potency estimated from few doses in [3] (setting [20]) is 2040 nM.

`CN1CCc2ccc(Nc3nccc(-c4c(-c5cccc(NC(=O)c6c(F)cccc6F)c5)nc5ccccn45)n3)cc2C1.Cl` [GSK1010829B]: the potency estimated from few doses in assay [16] (compound concentrations: 100 nM and 1000 nM (sheet 'Samples'), CATDS: 3.6315985659661598E-2) was 1170 nM; in [2] (compound concentrations: 100 nM and 1000 nM (sheet 'Samples'), CATDS: 3.64108611477112E-2), 1170 nM.

As to `N#Cc1cccc(Nc2nccc(-c3cnn4ncccc34)n2)c1` [GW778894X], the potency estimated from few doses in [18] was 314 nM.
